PubChem BioAssay
Unmarked numbers belong to inactive results. Calls of active or inactive are those of the source. Cut-off read from the data, not from the text of the source: active = fold change permeability below about 0.7 or above about 1.3; inactive = in between.

Test: modulators of brain endothelial barrier permeability, primary screen, cell-based, FITC-avidin fluorescence, HTS (AID 1963498); note: test concentration not given here
Details: actives lie on both sides

| Structure (SMILES) | fold change permeability |
| --- | --- |
| O=C(O)CP(=O)(O)O | 1 |
| O=c1c(-c2ccc(O)cc2)coc2cc(O)cc(O)c12 | 0.8 |
| NCCSSCCN | 0.9 |
| Fc1ccc(-c2ccc(Nc3nc(Cl)nc(Cl)n3)cc2)cc1 | 0.9 |
| C=Cc1c(C)c2cc3[nH]c(cc4nc(cc5nc(cc1[nH]2)C(C)=C5CCC(=O)O)C(CCC(=O)O)=C4C)c(C)c3C=C | 1 |
| O=C1NC(=O)c2c1c(-c1ccccc1)cc1[nH]c3ccc(O)cc3c21 | 0.7 (active) |
| Cc1nc2ccc(NC(=O)Nc3ccnc4cccnc34)cc2o1 | 1.4 (active) |
| CCCCCCNC(=O)n1cc(F)c(=O)[nH]c1=O | 0.9 |
| CC(C)(C)NCC(O)COc1nsnc1N1CCOCC1 (stereo not drawn) | 1.4 (active) |
| O=C(NCCO)c1cccc(-c2cc(Nc3ccc(OC(F)(F)F)cc3)ncn2)c1 | 1.4 (active) |
| Cc1cc(Cn2cnc3c2C[C@@H](C(=O)O)N(C(=O)C(c2ccccc2)c2ccccc2)C3)ccc1N | 1 |
| CN1C2CCC1CC(OC(=O)c1c[nH]c3ccccc13)C2 (stereo not drawn) | 1.6 (active) |
| C[C@]12CC[C@@H]3c4ccc(O)cc4CC[C@H]3[C@@H]1CC[C@@H]2O | 1 |
| O=C(CCc1ccc(O)cc1)c1c(O)cc(O)cc1O | 1 |
| COc1cc2ncnc(Nc3cccc(Br)c3)c2cc1OC | 1.1 |
| Cc1ccc(Cl)c(Nc2ccccc2C(=O)O)c1Cl | 1.3 (active) |
| NC(N)=N/N=C/c1c(Cl)cccc1Cl | 1 |
| Cc1cccc(C)c1OCC(C)N (stereo not drawn) | 0.8 |
